From PubChem BioAssay AID686979 (National Center for Advancing Translational Sciences (NCATS), 2013)
Several values for one entry are separate records, joined by “and”; a condition that tells them apart may be missing. Equal values may be shown once. About 50,000 (12%) of roughly 420,000 compounds were called active. A call without a number means that no potency is given here. Inconclusive results (about 26%) are left out. Calls follow the shape of the dose curve; as a rule, active = well fitted inhibition curve with a large enough effect; inconclusive = small, poorly fitted or top-dose-only effect; inactive = flat fitted curve, though single readings scatter. For the sample, actives were picked, then their nearest neighbours and some compounds at random.

Assay: qHTS for Inhibitors of human tyrosyl-DNA phosphodiesterase 1 (TDP1): qHTS in cells in presence of CPT; also: nearly all actives have a fitted effect of over 55% in size
Conditions: chicken DT40 Tdp1-/-;hTDP1 cells + 20 nM CPT, ATP luminescence, 48 h; series mostly up to 46.2 µM
Excerpt: Human tyrosyl-DNA phosphodiesterase 1 (TDP1) is a novel repair gene, and we propose to use it as a new target for anticancer drug development. TDP1 is not an essential protein, but under treatment with topoisomerase I poison (camptothecin: CPT), TDP1 works as a critical factor for cell survival. To directly identify novel TDP1 inhibitors active in a cellular environment, we have knocked-out the Tdp1 gene in chicken DT40 cells (Tdp1-/-) and generated a complemented counterpart cells that contains a stable transfection of the human TDP1 gene (Tdp1-/-;hTDP1 cells). For the primary screen, Tdp1-/-;hTDP1 cells will be exposed to small molecules in the presence or absence of CPT, and their growth kinetics will be evaluated after 48 hours by measuring ATP activity. […] The hit compounds will then be evaluated in the presence or absence of CPT using Tdp1-/- cells. […] In tertiary assays, biochemical gel-based assays will be used to assess whether the hit compounds specifically target TDP1. To this end, we have screened this cell line against the MLSMR in two primary screens. In one screen we add CPT and in the other we screen in the absence of CPT; this AID represents the screen where CPT was present. NIH Chemical Genomics Center [NCGC] NIH Molecular Libraries Probe Centers Network [MLPCN] MLPCN Grant: MH095538 Assay Submitter (PI): Yves Pommier, NCI
DT40-hTDP1 cells with 20 nM Camptothecin (add 20 microL of 1 mM CPT stock in 1 L of cell culture medium) were dispensed at 400 cells/5microL/well in tissue culture treated 1536-well white wall/solid bottom assay plates (Greiner Bio-One North America, NC, U.S.A.) using a Multidrop Combi 8 channel dispenser (Thermo Fisher, Waltham, MA, USA). 23 nL compounds and controls were transferred using the pin tool (Kalypsys, San Diego, CA, USA) to the assay plates. The assay plates were then incubated at 37 masculineC for a minimum 48 hr. Three microL of Cell Titer Glo solution was added to the plates and incubated at RT in dark for 30 min. Luminescence was read using ViewLux (Perkin Elmer) with 1 sec exposure slow speed, high gain and 2x binning.
Potency is read from the fitted curve at half-maximal effect.

SMILES	Potency
CCC(C(=O)NC(C)(C)C)n1c(-c2ccccc2)nc2ccccc21 (centres undefined)	20.6 µM (active)
Cc1ccc(CNC(=O)CSC2=Nc3ccccc3C3=NC(C)C(=O)N23)cc1 (centres undefined)	inactive
O=C(Nc1cccc(F)c1)NC1CCCCCCC1	18.4 µM (active)
Cc1[nH]c2ccccc2c1/C=C(/C#N)C(=O)NC(C)C	inactive
Cc1cn([C@H]2C[C@H](O)[C@@H](CNC(=O)[C@H](N)Cc3cccnc3)O2)c(=O)[nH]c1=O	inactive
COc1ccc(C2C3=C(OC(C)=O)c4ccccc4C3=Nc3c2c(=O)n(C)c(=O)n3C)cc1 (centres undefined)	inactive
COC(=O)c1sc(N)c(C(=O)OC)c1COC(=O)CNS(=O)(=O)c1ccc(C)cc1	inactive
O=C(Nn1cnnc1)c1cc(Cl)ccc1Cl	inactive
Cc1ccc(NC(=O)c2cn3c4c(ccc(Cl)c4c2=O)OC(C)C3)cc1C (centres undefined)	inactive
Cc1ccn2c(=O)nc(SCC(=O)NCc3ccc4c(c3)OCO4)nc2c1	inactive
CN(C)c1ccc(/C=C/c2sc3ccccc3[n+]2CCCCBr)cc1	0.316 µM (active)
O=C1NC(Nc2nc3ccccc3s2)(C(F)(F)F)C(=O)N1C1CCCCC1 (centres undefined)	25.9 µM (active)
CC1CCN(S(=O)(=O)c2ccc(S(=O)(=O)NCc3cccnc3)cc2)CC1	inactive
Cc1nc(N)nc(Cl)c1CCC1OCCO1	inactive
CN(C)c1ccc(/C=C/C=C/c2ccnc3ccccc23)cc1	1.78 µM (active)
N#C/C(=C(/O)COc1cccc2ccccc12)c1nc2ccccc2[nH]1	inactive
Cc1ccc(OCCC(=O)Nc2ccc(S(=O)(=O)Nc3nccs3)cc2)cc1	inactive
O=C(Nc1nnc(S(=O)(=O)N2CCCCCC2)s1)c1cccc(Br)c1	5.8 µM (active) and 25.9 µM (active)
CCOC(=O)c1cccc(NC(=O)CN2C(=O)C3CC=CCC3C2=O)c1 (centres undefined)	inactive
COc1ccc(NS(=O)(=O)c2ccc(NC(C)=O)cc2)cc1OC	9.2 µM (active)

SMILES	Potency
CN1CCC(=O)N([C@H](CO)Cc2ccccc2)CC1	inactive
NC(=O)C1(Nc2ccccc2Cl)CCCC1	inactive
CC(=O)C(C)n1cnc2scc(-c3ccc(C)cc3)c2c1=O (centres undefined)	inactive
CCN(CC(=O)Nc1c(F)cccc1F)C(=O)c1ccc(Sc2nncn2C)c([N+](=O)[O-])c1	inactive
CCN(CC(=O)Nc1ccc(NC(C)=O)cc1)C(=O)C1CC(=O)N(c2ccc3c(c2)OCCO3)C1 (centres undefined)	inactive
CC(=O)Nc1ccc(N2CCOCC2)c(C(=O)Nc2cccc(C)c2)c1	13 µM (active)
NC(N)=N/N=C/c1ccc(Cl)c([N+](=O)[O-])c1	11.6 µM (active)
CCC(C(=O)NC1CCCCC1)N(C(=O)c1snc(C(N)=O)c1N)c1ccc(OC)cc1OC (centres undefined)	inactive
O=C(NCCCN1CCCCC1)c1ccc2c(c1)NC(=O)C(N1CCOCC1)S2 (centres undefined)	inactive
O=C(NCc1ccc2c(c1)OCO2)c1ccc2c(c1)C(=O)N(CC1CCCO1)C2=O (centres undefined)	inactive
O=C(N/N=C/c1cccnc1)c1ccc(NC(=O)c2ccc(F)cc2)cc1	inactive
O=C(O)C1CCCN1S(=O)(=O)c1ccc(Br)cc1 (centres undefined)	inactive
CC1CCCCC12NC(=O)N(CC(=O)N1CCN(c3ccccc3)CC1)C2=O (centres undefined)	inactive
COc1cc(C(=O)N2CCOCC2)cc(OC)c1OC	inactive
CCOC(=O)CCC(NC(=O)c1ccc(CNc2nc3cc(C(F)(F)F)ccc3nc2C(=O)OCC)cc1)C(=O)OCC (centres undefined)	inactive
COc1cccc(NC(=S)C(C#N)=C2N(C)c3ccccc3N2C)c1	inactive
CCCN(CC(=O)Nc1ccc(OC)c(OC)c1)CC(=O)Nc1ccc(F)c(F)c1F	inactive
COCCNC(=O)C1CCCN(Cc2ccccc2Cl)CC1 (centres undefined)	inactive
CCOc1ccc(CCNC(=O)COC(=O)CCS(=O)(=O)c2ccc(C)cc2)cc1OCC	inactive
O=C(Nc1ccc(OC(F)(F)F)cc1)c1cc2c(=O)n3ccccc3nc2s1	inactive

SMILES	Potency
Cc1ccc(CN2CCCOCCS2(=O)=O)cc1	inactive
Cc1cccc2cc(CN(Cc3cccs3)C(c3nnnn3C3CCCC3)C(C)C)c(=O)[nH]c12 (centres undefined)	inactive
CC1Cc2cc(S(=O)(=O)CCC(=O)Nc3ccc(F)c(Cl)c3)ccc2N1C(=O)C1CC1 (centres undefined)	10.3 µM (active)
O=C(CO/N=C/c1ccc(OC(F)F)cc1)NCc1ccc(F)cc1	inactive
O=[N+]([O-])c1ccc(N2CCN(S(=O)(=O)c3ccccc3)CC2)cc1N1CCc2ccccc2C1	inactive
COc1ccc(NC(=O)CN(C)C(=O)CNC(=O)C2CCCCC2)cc1	inactive
N#CC1(Nc2ccc3c4c(cccc24)CC3)CCCCC1	inactive
CC1CCN(C(=O)c2ccc(S(=O)(=O)Cc3cc(F)ccc3F)c([N+](=O)[O-])c2)CC1	6.51 µM (active)
Cc1ccccc1C(=O)Nc1ccccc1Sc1ccccc1	inactive
O=C(NCCN1CCOCC1)Nc1cccc(Cl)c1	inactive
COc1cc(C)ccc1OCCSc1nc2ccc(NC(=O)c3ccc(C)cc3)cc2s1	inactive
O=C1c2ccccc2C2=Nc3ccccc3SC(c3ccccc3F)C12 (centres undefined)	14.6 µM (active)
Cc1ccccc1Nc1nnc(C)c(=O)[nH]1	inactive
Cc1ccccc1OCC(O)CN1CCN(c2ccccn2)CC1 (centres undefined)	inactive
COc1ccc(-c2nnc(SC(C)C#N)o2)cc1 (centres undefined)	inactive
Cc1cc(C)c(OCC(=O)N(Cc2cccs2)C2CCS(=O)(=O)C2)c(C)c1 (centres undefined)	inactive
CC(C)(C)OC(=O)N1CCC(c2c(C(=O)N3CCN(c4cccc(Cl)c4)CC3)cnn2-c2cccc(Cl)c2)CC1	14.6 µM (active)
COc1ccc(Nc2ccc([N+](=O)[O-])cn2)cn1	inactive
Cc1c(Cl)cccc1NC(=O)NCc1ccc(C)n1C	inactive
